From PubChem BioAssay (EPA / NIEHS)
Results filed as inconclusive are left out. Calls of active or inactive are those of the source. Rule for the calls, unless noted: active = hit-call score of the fitted dose curve at least 0.9, where 1 is the maximum; inactive = score below 0.9.

Assays:
[1] = biological target: human Vitamin D Receptor (VDR), VDR (gene 7421) (UniProt P11473); experiment: ATG_VDR_TRANS: Attagene TRANS-FACTORIAL HepG2 Assay for human Vitamin D Receptor (VDR) (AID 2283022; active = hit-call score of the fitted dose curve at least 0.9, where 1 is the maximum)
Sequence of human Vitamin D Receptor (VDR), VDR (gene 7421) (P11473 whole entry, looked up, the tested form may be a part): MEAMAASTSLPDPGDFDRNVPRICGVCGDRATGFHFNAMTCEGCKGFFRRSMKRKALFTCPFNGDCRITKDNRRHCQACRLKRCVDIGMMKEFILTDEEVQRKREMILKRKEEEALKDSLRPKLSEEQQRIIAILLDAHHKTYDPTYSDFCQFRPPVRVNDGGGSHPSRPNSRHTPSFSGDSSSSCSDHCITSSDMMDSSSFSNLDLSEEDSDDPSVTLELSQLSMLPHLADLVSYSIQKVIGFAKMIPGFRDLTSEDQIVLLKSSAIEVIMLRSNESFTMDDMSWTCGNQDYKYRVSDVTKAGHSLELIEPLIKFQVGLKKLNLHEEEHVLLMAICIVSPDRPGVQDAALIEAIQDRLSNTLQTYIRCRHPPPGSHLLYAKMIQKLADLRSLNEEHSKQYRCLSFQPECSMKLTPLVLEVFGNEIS
Method in brief: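 HepG2 cells were transiently transfected with multiple GAL4-UAS reporter units, so signal reflects exogenous chimeric receptor-Gal4 activity. After 24 h compound exposure, reporter mRNA was measured by RT-PCR, fluorescent labelling and capillary electrophoresis, fitted for gain of signal versus DMSO.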

[2] = BSK_3C_SRB: Viability Assessment in the BioMAP Diversity Plus: 3C Assay (AID 2283023); conditions: primary human endothelial cells (HUVEC);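 note: fitted both ways against DMSO so a hit may be signal rise or drop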
Method in brief: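 Primary human umbilical vein endothelial cells in the 3C system were read 24 h after compound dosing. Total protein was stained with 0.1% sulforhodamine B after 10% TCA fixation and read at 560 nm, with bidirectional fitting against DMSO as baseline.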

[3] = BSK_3C_Vis: BioMAP Diversity Plus: 3C Assay for Morphology Visualization (AID 2283025); conditions: primary human endothelial cells (HUVEC);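 note: fitted both ways so gain or loss versus DMSO counts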;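 for AC50: light microscopy image of cell morphology used as background control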
Method in brief: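 HUVEC, 3C system; light microscopy of morphology at 24 h post-dose. Bidirectional fit vs DMSO baseline. Secondary readout, background-control function.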

[4] = read-out: Pselectin, SELP (gene 6403); experiment: BSK_4H_Pselectin: BioMAP Diversity Plus: 4H Assay for Pselectin Biomarker Activity (AID 2283026); conditions: primary human endothelial cells (HUVEC); actives raise or lower the signal
Method in brief: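 HUVEC, 24 h chemical exposure; P-selectin read by ELISA. Bidirectional curve fit vs DMSO baseline; gain or loss of signal scored.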

[5] = BSK_BE3C_SRB: Viability Assessment in the BioMAP Diversity Plus: BE3C Assay (AID 2283028); conditions: primary human bronchial epithelial cells;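 for AC50: fitted both ways so AC50 may mark signal gain or loss versus DMSO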
Method in brief: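 Human primary bronchial epithelial cells were exposed to test chemicals for 24 h. Total protein in parallel cultures was then measured by staining with 0.1% sulforhodamine B after 10% TCA fixation, with absorbance read at 560 nm. Activity was fitted bidirectionally against DMSO.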

[6] = read-out: Thrombomodulin, THBD (gene 7056); experiment: BSK_3C_Thrombomodulin: BioMAP Diversity Plus: 3C Assay for Thrombomodulin Biomarker Activity (AID 2283029); conditions: primary human endothelial cells (HUVEC); actives raise or lower the signal
Method in brief: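 HUVEC, 3C conditions; compound 24 h; thrombomodulin by ELISA; bidirectional curve fit vs DMSO baseline; parallel SRB total-protein staining for cytotoxicity.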

[7] = read-out: Urokinase-type plasminogen activator receptor (uPAR), PLAUR (gene 5329); experiment: BSK_4H_uPAR: BioMAP Diversity Plus: 4H Assay for Urokinase-type plasminogen activator receptor (uPAR) Biomarker Activity (AID 2283030); conditions: primary human endothelial cells (HUVEC); actives raise or lower the signal
Method in brief: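 Primary human umbilical vein endothelial cells were exposed to chemical for 24 h before cell-surface uPAR was quantified by ELISA. Activity was fitted bidirectionally against the DMSO negative control baseline.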

[8] = read-out: Vascular endothelial growth factor receptor 2 (Homo sapiens) (UniProt P35968); experiment: BSK_4H_VEGFRII: BioMAP Diversity Plus: 4H Assay for Vascular endothelial growth factor receptor 2 (VEGFR2) Biomarker Activity (AID 2283031); conditions: primary human endothelial cells (HUVEC); actives raise or lower the signal
Method in brief: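 Primary human umbilical vein endothelial cells in the BioMAP 4H system were dosed with test chemical, and 24 h later VEGFRII was measured by ELISA. Activity was fitted bidirectionally against DMSO as negative control and baseline.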

[9] = read-out: Vascular cell adhesion molecule 1 (VCAM1), VCAM1 (gene 7412); experiment: BSK_4H_VCAM1: BioMAP Diversity Plus: 4H Assay for Vascular cell adhesion molecule 1 (VCAM1) Biomarker Activity (AID 2283033); conditions: primary human endothelial cells (HUVEC); actives raise or lower the signal
Method in brief: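 HUVEC, 24 h post-dose; VCAM-1 by ELISA. Bidirectional curve fit vs DMSO baseline. Parallel SRB total-protein stain (0.1% SRB after 10% TCA fixation, 560 nm) for cytotoxicity.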

[10] = read-out: Interferon-gamma inducible Protein 10 (IP10), CXCL10 (gene 3627); experiment: BSK_BE3C_IP10: BioMAP Diversity Plus: BE3C Assay for Interferon-gamma inducible Protein 10 (IP10) Biomarker Activity (AID 2283034); conditions: primary human bronchial epithelial cells; actives raise or lower the signal
Method in brief: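 ELISA readout of IP-10 in BE3C system: primary human bronchial epithelial cells, 24 h post-dosing; bidirectional curve fit vs DMSO baseline.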

[11] = read-out: Monokine induced gamma interferon (MIG), CXCL9 (gene 4283); experiment: BSK_BE3C_MIG: BioMAP Diversity Plus: BE3C Assay for Monokine induced gamma interferon (MIG) Biomarker Activity (AID 2283035); conditions: primary human bronchial epithelial cells; actives raise or lower the signal
Method in brief: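 Dose cells (human primary bronchial epithelial), incubate 24 h, quantify MIG by ELISA, then fit concentration–response in both directions relative to DMSO control.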

[12] = read-out: Transforming growth factor beta 1 (TGFb1), TGFB1 (gene 7040); experiment: BSK_BE3C_TGFb1: BioMAP Diversity Plus: BE3C Assay for Transforming growth factor beta 1 (TGFb1) Biomarker Activity (AID 2283036); conditions: primary human bronchial epithelial cells; actives raise or lower the signal
Method in brief: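 Read-out: ELISA for TGF-b1 in primary human bronchial epithelial cultures, 24 h post-dose. Bidirectional curve fitting vs DMSO control; gain or loss of signal both scored.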

[13] = read-out: Plasminogen activator inhibitor-1 (PAI1), SERPINE1 (gene 5054); experiment: BSK_BE3C_PAI1: BioMAP Diversity Plus: BE3C Assay for Plasminogen activator inhibitor-1 (PAI1) Biomarker Activity (AID 2283037); conditions: primary human bronchial epithelial cells; actives raise or lower the signal
Method in brief: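 ELISA read-out of PAI-1 from human bronchial epithelial primary cells, 24 h post-dosing; bidirectional curve fit vs DMSO baseline, gain or loss of signal scored.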

[14] = read-out: urokinase plasminogen activator (uPA), PLAU (gene 5328); experiment: BSK_BE3C_uPA: BioMAP Diversity Plus: BE3C Assay for urokinase plasminogen activator (uPA) Biomarker Activity (AID 2283038); conditions: primary human bronchial epithelial cells; actives raise or lower the signal
Method in brief: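 Human primary bronchial epithelial cells were exposed to chemical for 24 h, then uPA levels were measured by ELISA. Responses were fitted bidirectionally against DMSO as negative control and baseline. Parallel SRB staining of total protein gauged overt cytotoxicity.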

[15] = read-out: Urokinase-type plasminogen activator receptor (uPAR), PLAUR (gene 5329); experiment: BSK_BE3C_uPAR: BioMAP Diversity Plus: BE3C Assay for Urokinase-type plasminogen activator receptor (uPAR) Biomarker Activity (AID 2283039); conditions: primary human bronchial epithelial cells; actives raise or lower the signal
Method in brief: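 ELISA readout of uPAR on human lung primary bronchial epithelial cells, 24 h post-dosing. Bidirectional curve fit relative to DMSO vehicle baseline; gain or loss of signal both scored.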

[16] = read-out: Interleukin-6 (IL6), IL6 (gene 3569); experiment: BSK_CASM3C_IL6: BioMAP Diversity Plus: CASM3C Assay for Interleukin-6 (IL6) Biomarker Activity for (AID 2283040); conditions: primary human coronary artery smooth muscle cells; actives raise or lower the signal
[17] = read-out: Tissue plasminogen activator (tPA), PLAT (gene 5327); experiment: BSK_BE3C_tPA: BioMAP Diversity Plus: BE3C Assay for Tissue plasminogen activator (tPA) Biomarker Activity (AID 2283041); conditions: primary human bronchial epithelial cells; actives raise or lower the signal
Method in brief: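 ELISA read-out of tPA on human primary bronchial epithelial cells, 24 h post-dosing; bidirectional fit vs DMSO negative control/baseline.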

[18] = read-out: Matrix Metallopeptidase 1 (MMP1), MMP1 (gene 4312); experiment: BSK_BE3C_MMP1: BioMAP Diversity Plus: BE3C Assay for Matrix Metallopeptidase 1 (MMP1) Biomarker Activity (AID 2283024); conditions: primary human bronchial epithelial cells; actives raise or lower the signal
Method in brief: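 ELISA read-out of MMP1 in human lung bronchial epithelial primary cultures, 24 h post-dose; bidirectional curve fit vs DMSO baseline, gain or loss of signal scored.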

[19] = BSK_4H_SRB: Viability Assessment in the BioMAP Diversity Plus: 4H Assay (AID 2283027); conditions: primary human endothelial cells (HUVEC);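 note: cells exposed to compound for 24 h before staining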;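 for AC50: curves fitted both ways versus DMSO so AC50 may be loss or gain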
Method in brief: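 HUVEC, 24 h post-dose; 10% TCA fix, 0.1% SRB stain, A560 nm. Total protein = overt cytotoxicity, parallel to biomarker read. Bidirectional fit vs DMSO baseline.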

[20] = read-out: Human Leukocyte Antigen - DR isotype (HLADR), HLA-DRA (gene 3122); experiment: BSK_BE3C_HLADR: BioMAP Diversity Plus: BE3C Assay for Human Leukocyte Antigen - DR isotype (HLADR) Biomarker Activity (AID 2283032); conditions: primary human bronchial epithelial cells; actives raise or lower the signal
Method in brief: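 Primary human bronchial epithelial cells (BE3C); 24 h chemical exposure; HLA-DR by ELISA; bidirectional curve fit vs DMSO baseline.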

Measured: AC50

CSc1ccc(Oc2ccc(S(N)(=O)=O)cc2CN(C)C)cc1C
active: [3] 39 µM | [7] 12.2 µM
inactive: [1] | [2] | [4] | [5] | [6] | [8] | [9] | [10] | [11] | [12] | [13] | [14] | [15] | [16] | [17]

Cc1occc(=O)c1O
inactive: [1] | [2] | [3] | [4] | [5] | [6] | [7] | [8] | [9] | [10] | [11] | [12] | [13] | [14] | [15] | [16] | [17]

CCOCCOCCO
inactive: [2] | [18] | [3] | [4] | [19] | [5] | [6] | [7] | [8] | [20] | [9] | [10] | [11] | [12] | [13] | [14] | [15] | [16] | [17]

CCCCC(CC)CO (stereo not drawn)
inactive: [1] | [2] | [3] | [4] | [5] | [6] | [7] | [8] | [9] | [10] | [11] | [12] | [13] | [14] | [15] | [16] | [17]

O=C(NS(=O)(=O)/C=C/c1cccs1)c1ccc(F)cc1Br
active: [10] 32.6 µM
inactive: [1] | [2] | [3] | [4] | [5] | [6] | [7] | [8] | [9] | [11] | [12] | [13] | [14] | [15] | [16] | [17]

CCN(CC)CCOc1ccc(C(=C(Cl)c2ccccc2)c2ccccc2)cc1
inactive: [1] | [8]
active: [2] 11.7 µM | [3] 6.1 µM | [4] 8.24 µM | [5] 27.8 µM | [6] 5.39 µM | [7] 13 µM | [9] 11.6 µM | [10] 15.3 µM | [11] 25.7 µM | [12] 16.1 µM | [13] 26.1 µM | [14] 26 µM | [15] 26.3 µM | [16] 31.6 µM | [17] 11.1 µM

CN(C)CCCN1c2ccccc2Sc2ccc(Cl)cc21
active: [18] 32.9 µM | [4] 35.9 µM | [19] 26 µM | [5] 39 µM | [7] 12.2 µM | [9] 17.8 µM | [10] 30.5 µM | [11] 38.4 µM | [12] 32.1 µM | [13] 31.9 µM | [15] 29.4 µM | [17] 32.1 µM
inactive: [1] | [6] | [8] | [16]

NC=O
inactive: [1] | [2] | [3] | [4] | [19] | [5] | [6] | [7] | [8] | [9] | [10] | [11] | [12] | [13] | [14] | [15] | [16] | [17]
